A549 viability = A549 cytotoxicity, counter-screen for Nrf2 inhibitors | A549 ARE-Fluc cells, CellTiter-Fluor viability, 18-24 h | Potency, µM (top dose mostly 46 µM), inactives show at the highest dose activity change, negative = cytotoxicity, most hits filed as inhibitors | 0.16% of 390,000 active; also: % is scaled to controls: 0 for no effect and ±100 for the full control effect
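A549 ARE-Fluc cells in 5% FBS OPTI-MEM, 5000 cells/well, rested 2 h then exposed to compounds in concentration-response for 18-24 h at 37 °C. Viability by CellTiter-Fluor fluorescence (Ex 405/Em 525) after 30 min; luciferase luminescence (BugLite, 15 min, RT) read afterwards.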
Nrf2 inh = Nrf2 pathway inhibition; A549 ARE-Fluc reporter, luciferase luminescence, 18-24 h; Potency, µM (series often up to 46 µM), without a hit: at the highest dose activity change, negative = inhibition, usual class: inhibitors; 2.1% of 360,000 active; AID 504444; also: % is scaled to controls: 0 for no effect and ±100 for the full control effect; nearly all actives have a fitted effect of over 60% in size
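A549 ARE_Fluc cells (5000/well, 5% FBS OPTI-MEM) pre-incubated 2 h, then treated with compounds 18-24 h at 37C/5% CO2 in concentration-response. CellTiter-Fluor viability read first; BugLite luciferase luminescence after 15 min at room temperature gives Nrf2 activity.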
TGFb inhibitor = inhibitors of TGF-b signaling; Potency, µM (titrated, usually from 46.1 µM), inactives show at the highest dose activity, negative = inhibition, actives largely listed as inhibitors; 1.2% of 410,000 active; HepG2 CAGA-GFP TGF-b/SMAD3 reporter, GFP fluorescence, 18 h; TGF-beta stimulated, 500 pg/mL final; AID 588855; also: % is scaled to controls: 0 for no effect and ±100 for the full control effect; nearly all actives have a fitted effect of over 65% in size
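Cell-based qHTS in HEPG2 carrying a CAGA-GFP Smad reporter; compounds added before 500 pg/mL final TGF-beta, 18 h incubation at 37 degrees C, GFP fluorescence quantified per cell by imaging cytometry.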
HepG2 tox-1 = HepG2 cytotoxicity, counter-screen for TGF-b inhibitors | 0.76% of 410,000 active | HepG2 CAGA-GFP viability, ATP luminescence, 18 h | Potency, µM (doses to about 46.1 µM), without a hit: top-dose activity change, negative = cytotoxicity, hits mostly cytotoxic | AID 588856
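HepG2 CAGA-GFP cells (1000/well, DMEM with 1% FBS) received compound, then TGF-beta at 500 pg/mL final, and were incubated 18 hours at 37 degrees C. Viability was read by CellTiter-Glo luminescence. Media-only wells were set as complete cell-killing and DMSO as no toxicity.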
ATXN2 expr inh = reduces ATXN2 reporter expression in HEK-293 cells | HEK-293 ATXN2-luciferase reporter, luminescence, 24 h | Potency, µM (doses to about 57 µM), for inactives: at the highest dose activity change, negative = inhibition, hits mostly inhibitors | 0.72% of 360,000 active | AID 1745845; also: % is scaled to controls: 0 for no effect and ±100 for the full control effect; nearly all actives have a fitted effect of over 55% in size
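ATXN2-luciferase reporter cells (luciferase flanked by upstream and downstream ATXN2 gene portions) were treated 24 h at 37 °C with compounds at up to 57 uM. SteadyGlo luminescence gave expression; GF-AFC fluorescence gave viability.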
ATXN viability = reduces viability in counter-screen for ATXN expression inhibitors; 0.49% of 400,000 active; Potency, µM (titrated, usually from 56.7 µM), most hits filed as cytotoxic; S2 cells (HEK-293 line with an ATXN2-luciferase reporter) viability, CellTiter-Fluor protease fluorescence, 24 h; also: nearly all actives have a fitted effect of over 40% in size
TGFb confirm = TGF-b pathway inhibition, cherry-pick retest. shares compounds with TGFb inhibitor. HepG2 CAGA-GFP TGF-b reporter, GFP fluorescence, 18 h; cells stimulated with TGF-beta, 500 pg/mL. Potency, µM (series often up to 46.1 µM), without a hit: at the highest dose activity, negative = inhibition, most hits filed as inhibitors. 63% of 1,600 active. AID 720534; also: % is scaled to controls: 0 for no effect and ±100 for the full control effect; nearly all actives have a fitted effect of over 65% in size
HepG2 tox-2 = HepG2 cytotoxicity, TGF-b inhibitor counterscreen. shares compounds with TGFb inhibitor. HepG2 CAGA-GFP viability, ATP luminescence, 18 h; cells stimulated with TGF-beta, 500 pg/mL. Potency, µM (titrated, usually from 46.1 µM), for the others: top-dose activity, negative = cytotoxicity, hits mostly inhibitors. 27% of 1,600 active. AID 720535; also: % is scaled to controls: 0 for no effect and ±100 for the full control effect; nearly all actives have a fitted effect of over 70% in size
TGFb CCL64 inh = blocks TGF-b signaling in CCL64 reporter cells | shares compounds with TGFb inhibitor | 41% of 1,600 active | Potency, µM (titrated, usually from 46.1 µM), inactives show at the top dose activity, negative = inhibition, most hits filed as inhibitors | CCL64 CAGA-GFP reporter, TGF-b stimulated, GFP fluorescence, 18 h; also: nearly all actives have a fitted effect of over 65% in size
COP TGFb inh = TGF-b inhibition validated with COP promoter. shares compounds with TGFb inhibitor. Potency, µM (series often up to 46.1 µM), for inactives: at the highest dose activity, negative = inhibition, usual class: inhibitors. HepG2 COP-GFP TGF-b reporter, GFP fluorescence, 18 h; cells stimulated by added recombinant TGF-beta. 3% of 1,600 active; also: nearly all actives have a fitted effect of over 70% in size
* hit, by the source's call. Sampled rows, rich in hits. Any-hit rate of the full collection: about 3.8%. Calls follow the shape of the dose curve; as a rule, active = well fitted curve in the direction sought with a large enough effect; inconclusive = small, poorly fitted or top-dose-only effect, or another doubt; inactive = no such curve, though single readings can be large; an effect the other way counts as inactive or inconclusive. Potency is read from the fitted curve at half-maximal effect.

Screening O=S(=O)(c1ccc(S(=O)(=O)N(Cc2cccs2)CC2CCCO2)cc1)N1CCCCC1 (stereo not given) returned A549 viability 4%, TGFb inhibitor -5%, HepG2 tox-1 -2%, ATXN2 expr inh 2% and ATXN viability inactive.
Cc1ccc(OCC(=O)OC2=C(C(=O)c3ccccc3)N(C)S(=O)(=O)c3ccccc32)cc1 was read as A549 viability inconclusive, Nrf2 inh inconclusive, TGFb inhibitor -3%, HepG2 tox-1 6%, ATXN2 expr inh -26% and ATXN viability inactive.
CS(=O)(=O)N1CCc2cc(-c3csc(NC(=O)C(c4ccccc4)c4ccccc4)n3)ccc21 was read as A549 viability -6%, Nrf2 inh -19%, TGFb inhibitor -2%, HepG2 tox-1 -14%, ATXN2 expr inh 2% and ATXN viability inactive.
For CCCc1cc2c(cc1NC(=O)c1ccco1)OCO2 the results were A549 viability -4%, Nrf2 inh 0%, TGFb inhibitor inconclusive, HepG2 tox-1 6%, ATXN2 expr inh -8%, ATXN viability inactive, TGFb confirm -27%, HepG2 tox-2 2%, TGFb CCL64 inh 0% and COP TGFb inh -2%.
`CN(C(=O)CCN1C(=O)S/C(=C\c2ccccc2)C1=O)C1CCS(=O)(=O)C1` (stereo not given) gave A549 viability -6%, Nrf2 inh -3%, TGFb inhibitor -4%, HepG2 tox-1 -11% and ATXN viability inconclusive.
Cc1cc(OCCCC(=O)Nc2cccc(-n3cnnn3)c2)ccc1Cl was read as A549 viability 1%, Nrf2 inh 2%, TGFb inhibitor 13µM*, HepG2 tox-1 -16%, ATXN viability inconclusive, TGFb confirm inconclusive, HepG2 tox-2 inconclusive, TGFb CCL64 inh -3% and COP TGFb inh 65%.
`O=[N+]([O-])c1cccc(NC(=S)Nc2nc(-c3ccccc3Cl)cs2)c1` gave A549 viability inconclusive, Nrf2 inh inconclusive, TGFb inhibitor 3.5µM*, HepG2 tox-1 -28%, ATXN2 expr inh -36%, ATXN viability inconclusive, TGFb confirm 3.7µM*, HepG2 tox-2 6.5µM*, TGFb CCL64 inh 6.5µM* and COP TGFb inh 47%.
CCN(c1ccccc1)S(=O)(=O)c1ccc(NC(=O)c2nc(S(C)(=O)=O)ncc2Cl)cc1 was read as A549 viability inconclusive, Nrf2 inh 21µM*, TGFb inhibitor 6.3µM*, HepG2 tox-1 6.3µM*, ATXN2 expr inh 13µM*, TGFb confirm 4.1µM*, HepG2 tox-2 5.2µM*, TGFb CCL64 inh 1.5µM* and COP TGFb inh 6.5µM*.
O=C(CSc1nc(-c2ccc(Cl)cc2)cs1)Nc1cccc([N+](=O)[O-])c1 was read as A549 viability -21%, Nrf2 inh 16µM*, TGFb inhibitor 10µM*, HepG2 tox-1 -31%, ATXN viability inconclusive, TGFb confirm inconclusive, HepG2 tox-2 inconclusive, TGFb CCL64 inh -5% and COP TGFb inh 59%.
For c1ccc(-c2nnc(NC3=NCCC3)o2)cc1 the results were A549 viability -13%, Nrf2 inh inconclusive, TGFb inhibitor -5%, HepG2 tox-1 -17%, ATXN2 expr inh inconclusive and ATXN viability inactive.
`CC(=O)Nc1ccc(C(=O)N2CCCCC2c2cc(C(=O)NCc3cccnc3)no2)cc1` (stereo not given) gave TGFb inhibitor -1%, HepG2 tox-1 -4%, ATXN2 expr inh 13% and ATXN viability inactive.
Screening COC(=O)c1cccnc1Oc1ccccc1 returned A549 viability -1%, Nrf2 inh 19%, TGFb inhibitor -4%, HepG2 tox-1 0%, ATXN2 expr inh -3% and ATXN viability inconclusive.
Screening C=Cc1ccc(Cn2c(=O)n(-c3cccc(Cl)c3)c(=O)c3c4c(sc32)CN(C(C)=O)CC4)cc1 returned A549 viability 1%, Nrf2 inh inconclusive, TGFb inhibitor -26%, HepG2 tox-1 -20%, ATXN2 expr inh inconclusive and ATXN viability inconclusive.
Screening CN(c1ccc(F)cc1)S(=O)(=O)c1ccc(Cl)c(C(=O)Nc2ccc3c(c2)CCC3)c1 returned A549 viability 1%, Nrf2 inh inconclusive, TGFb inhibitor 11µM*, HepG2 tox-1 1%, ATXN2 expr inh -10%, ATXN viability inactive, TGFb confirm inconclusive, HepG2 tox-2 -12%, TGFb CCL64 inh -20% and COP TGFb inh -7%.
`COc1ccc(C(=O)N/C(=C\c2ccco2)C(=O)OCc2ccco2)cc1` gave A549 viability -3%, Nrf2 inh inconclusive, TGFb inhibitor 18%, HepG2 tox-1 2%, ATXN2 expr inh 23% and ATXN viability inactive.
`Cc1ccc(S(=O)(=O)N(CC(=O)NC2CCCCCC2)c2ccccc2F)cc1` gave A549 viability 0%, Nrf2 inh -11%, TGFb inhibitor 14%, HepG2 tox-1 -1%, ATXN2 expr inh -3% and ATXN viability inactive.
CCCCCCSc1cccc(-c2nc3ccc(C)cn3c2NCc2ccccc2)c1 was read as A549 viability -10%, Nrf2 inh -9%, TGFb inhibitor inconclusive, HepG2 tox-1 -49%, ATXN2 expr inh 0% and ATXN viability inconclusive.
